Type in all cases: functional
The subject of test [1] is Plasmodium falciparum. Put plainly: GSK_TCMDC: Inhibition of Plasmodium falciparum 3D7 in whole red blood cells, using parasite LDH activity as an index of growth. Test compounds present at 2uM.
Test [2] deals with Plasmodium falciparum. Briefly: GSK_TCMDC: Inhibition of Plasmodium falciparum Dd2 in whole red blood cells, using parasite LDH activity as an index of growth. Test compounds present at 2uM.
Test [3] deals with HepG2. Put plainly: GSK_TCMDC: Percent inhibition of human HepG2 cell line. Test compounds present at 10uM.

On to `Cc1cccc2nc(-c3cccc(-c4cccc(NC(=O)NC5CC5c5ccccc5)c4)c3)[nH]c12` (centres undefined), for which the Inhibition in test [1] worked out at 98%; in test [2], 28%; in test [3], 0%.

In the case of `C=CCc1cc(Cc2cnc(N)nc2N)cc(CCC)c1O`, the Inhibition in test [1] turned out to be 90%; in test [2] it was 2%; in test [3], 54%.

Turning to `Cl.O=C(c1ccc(Cl)cc1)C1CCN(CCCOc2ccc3c(c2)CCNCC3)CC1`, the results for the Inhibition in test [1], in test [2] and in test [3] were 93%, 23% and 78%, respectively.

Consider `COc1ccc(CC2(c3ccc(F)cc3)N=C(N)N(CCCc3cccnc3)C2=O)cc1.O=C(O)C(F)(F)F` (centres undefined), for which the Inhibition is recorded as 98% in test [1], 97% in test [2] and 12% in test [3].

With `O=C(Nc1cccc(CN2CCCN(Cc3cccc(Cl)c3)CC2)c1)c1ccc(Cl)c(Cl)c1.O=C(O)C(F)(F)F`, the figures for the Inhibition in test [1], in test [2] and in test [3] were 89%, 17% and 18%, respectively.

Consider `Cc1nnsc1C(=O)Nc1ccc(-c2cccc(-c3nc4cccc(C)c4[nH]3)c2)cc1`, for which the Inhibition in test [1] stood at 98%; in test [2] it was 47%; in test [3], 23%.

As for `Cc1ccc(S(=O)(=O)N(CCCN2CCN(C)CC2)Cc2csc(-c3ccc(CNCc4ccccc4)cc3)n2)cc1.O=C(O)C(F)(F)F`, the Inhibition in test [1] was found to be 97%; in test [2], 90%; in test [3], 15%.

As for `CCCCNCC(O)COc1ccccc1-c1ccc(N/N=C/c2cccc3ccccc23)nn1` (centres undefined), the Inhibition in test [1] turned out to be 99%; in test [2], 8%; in test [3], 38%.

Turning to `O=C(Nc1ccc(OC2CCN(Cc3ccccc3)C2)c(Cl)c1)c1ccco1.O=C(O)C(F)(F)F` (centres undefined), the results for the Inhibition in test [1], in test [2] and in test [3] were 95%, 94% and 13%, respectively.

Take `Cc1noc(C)c1-c1cccc(CNCc2cccc(-c3ccc(-c4nc5cccc(C)c5[nH]4)s3)c2)c1.O=C(O)C(F)(F)F`: the Inhibition came out at 100% in test [1], 75% in test [2] and 22% in test [3].

Regarding `Clc1ccc(-c2csc3ncnc(Cl)c23)cc1`, the Inhibition was determined as 94% in test [1], 95% in test [2] and 0% in test [3].

Take `CCC(C)OC(=O)C1=C(C)NC2=C(C(=O)CC(c3ccc(OC)c(OC)c3)C2)C1c1ccc(C)o1` (centres undefined): the Inhibition stood at 93% in test [1], 82% in test [2] and 6% in test [3].

As to `CC(=O)N(C)c1cccc(CNc2cc(C)nc(Nc3ccc(C)cc3)n2)c1`, the Inhibition in test [1] worked out at 97%; in test [2], 21%; in test [3] it was 8%.

For the molecule `CN1CCN(CCCN(Cc2csc(-c3ccc(CNCc4ccccc4)cc3)n2)S(=O)(=O)c2ccc(F)cc2)CC1.O=C(O)C(F)(F)F`, the Inhibition is recorded as 100% in test [1], 80% in test [2] and 21% in test [3].

Take `Cc1cccc2nc(-c3cccc(-c4cccc(NC(=O)CCc5c[nH]cn5)c4)c3)[nH]c12`: the Inhibition in test [1] came to 100%; in test [2] it was 86%; in test [3] it was 16%.

On to `OC(CNc1ccnc(Nc2cccc(Cl)c2)n1)c1cccc(C(F)(F)F)c1` (centres undefined), for which the Inhibition was found to be 100% in test [1], 98% in test [2] and 11% in test [3].

On to `O=C(Nc1ccc(C(F)(F)F)cc1)N[C@H]1CCN(CCCCCNC(=O)C2CC2c2ccc(Cl)c(Cl)c2)C1` (some centres undefined), for which the Inhibition is 96% in test [1], 0% in test [2] and 41% in test [3].

As to `Cc1cc(N2CCC(C)CC2)nc2cc(O)ccc12`, the results for the Inhibition in test [1], in test [2] and in test [3] were 89%, 41% and 31%, respectively.

Take `CCC(=Cc1cccc([N+](=O)[O-])c1)C(=O)NCC1CCN(c2nc3cc(OC)c(OC)cc3c(=N)[nH]2)CC1.Cl`: the values for the Inhibition in test [1], in test [2] and in test [3] were 100%, 62% and 25%, respectively.

For `Cc1cccc2nc(-c3ccc(-c4cccc(NC(=O)Nc5ccsc5)c4)cc3)[nH]c12`, the values for the Inhibition in test [1], in test [2] and in test [3] were 100%, 24% and 24%, respectively.

For the molecule `COc1ccc2nc3cc(Cl)ccc3c(NCCCN3CCNCC3)c2c1.Cl`, the figures for the Inhibition in test [1], in test [2] and in test [3] were 100%, 74% and 18%, respectively.

Take `O=C(/C=C/c1ccc(Cl)c(Cl)c1)NCCCCCN1CC[C@H](NC(=O)/C=C/c2ccccc2)C1`: the Inhibition was determined as 93% in test [1], 1% in test [2] and 10% in test [3].

With `COc1ccc(C(=O)N2CCC3(CC2)C(=O)N(CC(=O)NCC2CCCCC2)CN3c2ccccc2)cc1`, the Inhibition in test [1] was 100%; in test [2] it was 99%; in test [3] it was 18%.

As for `O=C(CCc1cccnc1)Nc1ccc(-c2cccc(-c3nc4cc(F)ccc4[nH]3)c2)cc1`, the Inhibition worked out at 86% in test [1], 9% in test [2] and 67% in test [3].

As for `CCOc1ccc2nc(C)cc(N/N=C/c3ccccc3[N+](=O)[O-])c2c1`, the Inhibition came to 100% in test [1], 99% in test [2] and 91% in test [3].

Take `Cc1ccc(-c2nc(NC(=O)Nc3ccc(C(F)(F)F)cc3)sc2C)cc1Cl`: the Inhibition worked out at 99% in test [1], 86% in test [2] and 29% in test [3].

As to `CC(=O)Nc1ccc(CN2CCC(CNC(=O)c3cc(-c4cccc(C(F)(F)F)c4)cs3)C2)cc1.O=C(O)C(F)(F)F` (centres undefined), the Inhibition in test [1] was 97%; in test [2], 3%; in test [3], 24%.

For the molecule `Cc1[nH]c(C)c(-c2ccc(CCc3cccc(C(F)(F)F)c3)nc2)c(=O)c1Cl`, the Inhibition is 99% in test [1], 97% in test [2] and 28% in test [3].

Take `NS(=O)(=O)c1ccc(CNc2ccc3ncc(-c4ccc(OC(F)(F)F)cc4)n3n2)cc1`: the results for the Inhibition in test [1], in test [2] and in test [3] were 97%, 99% and 10%, respectively.

Turning to `O=C(C=Cc1ccc(Cl)c(Cl)c1)NCCCCCN1CCC(CCCNC(=O)/C=C/c2ccccc2)CC1`, the Inhibition is listed as 96% in test [1], 33% in test [2] and 50% in test [3].

For the molecule `OC(c1ccccc1)C1CN(CCc2ccccc2)CCC1(O)c1ccccc1` (centres undefined), the Inhibition is reported as 97% in test [1], 92% in test [2] and 0% in test [3].

On to `CCCCC(=O)Nc1ccc(Nc2nc(C)cc(N3CCCC3)n2)cc1`, for which the Inhibition in test [1] was found to be 100%; in test [2], 67%; in test [3], 38%.

Regarding `COc1ccc(C(=O)CC(=O)c2ccc(OC)cc2OC)c(OC)c1`, the Inhibition in test [1] was 98%; in test [2], 0%; in test [3], 1%.

Take `Clc1cc2c(Nc3ccc(Oc4ccccc4)cc3)ccnc2cc1-c1ccc(CNCCN2CCOCC2)o1`: the results for the Inhibition in test [1], in test [2] and in test [3] were 100%, 89% and 0%, respectively.

`Oc1cc(-c2cccc(C(F)(F)F)c2)nc(Nc2ccc(Cl)c(Cl)c2)n1`: the figures for the Inhibition in test [1], in test [2] and in test [3] were 97%, 97% and 57%, respectively.

As for `O=C(Nc1ccc(OC2CCN(Cc3ccc(F)cc3)CC2)c(Cl)c1)c1ccoc1.O=C(O)C(F)(F)F`, the Inhibition in test [1] is on record as 89%; in test [2], 90%; in test [3], 0%.

As for `CC1(C)N=C(N)N=C(Nc2ccc(F)c(F)c2)N1.Cl`, the Inhibition in test [1] was determined as 91%; in test [2] it was 1%; in test [3] it was 59%.

With `CCCC(=O)c1cnc2c(Oc3cc(Cl)ncn3)cccc2c1Nc1ccccc1C`, the figures for the Inhibition in test [1], in test [2] and in test [3] were 99%, 85% and 6%, respectively.

Regarding `CC(C)COc1ccc(Cl)cc1Cc1ccc(-c2nc3c(F)cccc3[nH]2)o1`, the values for the Inhibition in test [1], in test [2] and in test [3] were 98%, 47% and 15%, respectively.

For the molecule `COc1cccc(CNC[C@@H](O)[C@H](Cc2ccccc2)NC(=O)c2cc(C3CCCC3)cc(N3CCCCS3(=O)=O)c2)c1.Cl`, the figures for the Inhibition in test [1], in test [2] and in test [3] were 96%, 83% and 7%, respectively.

Regarding `CC1CN(Cc2cccc(-c3ccc(-c4nc5cc(F)ccc5[nH]4)cc3)c2)CC(C)O1.O=C(O)C(F)(F)F` (centres undefined), the Inhibition in test [1] was found to be 87%; in test [2], 88%; in test [3] it was 45%.

Turning to `O=C(NCc1ccc(Cl)cc1)c1ccc(CN2CCCN(Cc3cccc(O)c3)CC2)cc1.O=C(O)C(F)(F)F`, the Inhibition in test [1] is recorded as 82%; in test [2], 12%; in test [3], 25%.

With `CNCc1cccc2nc(-c3ccc(Cc4cc(Cl)ccc4OCC(C)C)o3)[nH]c12.Cl`, the results for the Inhibition in test [1], in test [2] and in test [3] were 97%, 23% and 20%, respectively.

As to `Cc1cc(N(CCO)CCCN2CCCCC2)nc(Nc2ccc(Cl)cc2)n1.Cl`, the Inhibition in test [1] amounted to 100%; in test [2], 18%; in test [3], 12%.

`O=C(Nc1cccc(-c2cc(-c3c(Cl)cccc3Cl)no2)c1)c1cnc2ccccc2c1`: the values for the Inhibition in test [1], in test [2] and in test [3] were 87%, 34% and 0%, respectively.

Consider `COc1cc(F)c2ncc(Cl)c(C(O)CN3CCC(NC(=O)c4ccc5c(n4)NC(=O)CO5)CC3)c2c1.Cl` (centres undefined), for which the Inhibition in test [1] amounted to 100%; in test [2], 100%; in test [3], 22%.

Take `CC(=O)Nc1cccc(C(=O)Nc2cccc(-c3ccc(-c4nc5cc(F)ccc5[nH]4)cc3)c2)c1`: the Inhibition in test [1] is 95%; in test [2] it was 9%; in test [3], 60%.

For `Clc1ccc(-c2cc3c(NCc4ccncc4)nccc3s2)cc1`, the Inhibition in test [1] was 98%; in test [2], 8%; in test [3] it was 26%.
